According to PubChem BioAssay AID1704 (The Scripps Research Institute Molecular Screening Center, 2009):
The other results are listed elsewhere or left out. Unmarked numbers belong to inactive results. Activity calls are given as the source filed them.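 Rule for the calls: active = inhibition above the mean of stimulated solvent-only control wells plus 3 SD (cut at about 22% in these data); inactive = the rest.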

Experiment: blockers of isoproterenol-driven CNG channel signal – cell-based, HEK293-CNG parental, membrane potential fluorescence, Y1 set, counter-screen for NPY-Y1 potentiator/agonist project (AID 1704);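 note: 0% = isoproterenol-stimulated DMSO wells and 100% = unstimulated DMSO wells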
Settings: isoproterenol cAMP, at 3.6 µM, hits give high values

Question: Which inhibition does the source give for `N#Cc1ccc(C(=O)Nc2nc(-c3cccs3)c(C(=O)C(F)(F)F)s2)cc1` here?
Answer: -18.5%

Question: For `COC(=O)c1ccc(NC(=O)CN(c2ccc(C)cc2)S(=O)(=O)c2c(C)n[nH]c2C)cc1`, which inhibition is on record?
Answer: 36.6% (active)

Question: With `Cc1ccccc1NCC(=O)N/N=C\c1ccc([N+](=O)[O-])s1` as the compound, how does the inhibition read?
Answer: 33.8% (active)

Question: With `CCn1c2ccccc2c2cc(NC(=O)Nc3ccc([N+](=O)[O-])cc3C)ccc21` as the compound, how does the inhibition read?
Answer: 16.4%

Question: For `CSc1nc(-c2ccco2)nn1C(=O)c1ccccc1Cl`, which inhibition is on record?
Answer: 12.3%

Question: For `Cc1cccc(OCC(O)CN2CCN(CCN3C(=O)c4cccc5cccc(c45)C3=O)CC2)c1C` (stereo unspecified), which inhibition is on record?
Answer: 51.3% (active)

Question: With `O=[N+]([O-])c1cc(Cl)cc(/C=N/NC(=S)Nc2cc(S(=O)(=O)N3CCOCC3)ccc2Cl)c1O` as the compound, how does the inhibition read?
Answer: 66.5% (active)

Question: With `CC(=O)c1ccc(NC(=O)C2CC(=O)Nc3nc4ccccc4n32)cc1` (stereo unspecified) as the compound, how does the inhibition read?
Answer: 32.8% (active)

Question: Which inhibition does the source give for `O=C(Nc1ccccc1C(F)(F)F)c1cc(-c2ccc(O)cc2)on1` here?
Answer: -10.9%

Question: With `O=C1/C(=C/c2coc3ccc(O)cc3c2=O)SC(=S)N1c1ccccc1` as the compound, how does the inhibition read?
Answer: 11.7%

Question: With `O=C(Nc1ccc2c(c1)CCC2)c1cccc(S(=O)(=O)Nc2ccccc2Cl)c1` as the compound, how does the inhibition read?
Answer: 7.5%

Question: Which inhibition does the source give for `CC1=C/C(=N\OS(=O)(=O)c2ccccc2)C=CC1=O` here?
Answer: 16.7%

Question: For `CN1C(=O)c2ccccc2C(C(=O)NCCCN2CCCC2)C1c1c[nH]c2ccccc12` (stereo unspecified), which inhibition is on record?
Answer: -0.85%

Question: With `O=C(c1cccs1)N1CCN(C(=O)N2CCOCC2)CC1` as the compound, how does the inhibition read?
Answer: 1.33%

Question: Which inhibition does the source give for `COC(=O)c1sc(-c2ccc(C(C)(C)C)cc2)cc1NC(=O)/C=C/C(=O)O` here?
Answer: 24.5% (active)

Question: With `COCCn1nnnc1C(c1ccccc1Cl)N1CCN(c2ccccc2OC)CC1` (stereo unspecified) as the compound, how does the inhibition read?
Answer: -5.71%
